{
  "source": "PubChem BioAssay (NCATS)",
  "note": "Records with an inconclusive call do not appear. A call without a number means that no potency is given here. Calls of active or inactive are those of the source. The call rests on the fitted dose curve; in most records, active means well fitted activation curve with a large enough effect in the main read-out, with a control signal flat (not every such curve was filed as active); inconclusive means small, poorly fitted or top-dose-only effect, or effect the other way, or a change in a side signal; inactive means flat fitted curve, though single readings scatter. Potency means the concentration at half of the fitted maximal effect.",
  "data": [
    {"molecular_target": "3',5'-cyclic-AMP phosphodiesterase 4B (Homo sapiens) (UniProt Q07343)", "sequence (Q07343 whole entry, looked up)": "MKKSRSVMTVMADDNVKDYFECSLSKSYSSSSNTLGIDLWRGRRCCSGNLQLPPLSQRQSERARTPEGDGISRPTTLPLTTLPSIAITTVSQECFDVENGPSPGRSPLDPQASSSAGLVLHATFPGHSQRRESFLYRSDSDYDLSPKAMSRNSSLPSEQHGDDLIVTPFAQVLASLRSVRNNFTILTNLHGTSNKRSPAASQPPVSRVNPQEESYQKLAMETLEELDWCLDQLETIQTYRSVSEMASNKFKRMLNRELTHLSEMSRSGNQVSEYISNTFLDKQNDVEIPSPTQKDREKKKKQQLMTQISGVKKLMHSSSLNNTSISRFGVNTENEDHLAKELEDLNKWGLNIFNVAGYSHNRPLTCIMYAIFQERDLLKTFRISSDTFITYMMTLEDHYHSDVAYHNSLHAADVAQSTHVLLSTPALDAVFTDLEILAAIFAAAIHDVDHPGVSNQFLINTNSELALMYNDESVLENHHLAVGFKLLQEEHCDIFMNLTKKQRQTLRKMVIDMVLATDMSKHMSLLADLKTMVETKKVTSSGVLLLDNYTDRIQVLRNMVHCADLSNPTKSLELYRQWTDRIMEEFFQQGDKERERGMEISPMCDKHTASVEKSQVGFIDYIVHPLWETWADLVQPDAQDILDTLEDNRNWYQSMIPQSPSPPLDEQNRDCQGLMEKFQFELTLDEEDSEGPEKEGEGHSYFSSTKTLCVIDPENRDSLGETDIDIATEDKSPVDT", "test": "qHTS Assay for Inhibitors of PDE-IV (AID 607)", "details": "HEK293 ACTOne CNG channel cells, membrane potential fluorescence; series mostly up to 22.9 µM", "text": "NIH Chemical Genomics Center [NCGC]\nNIH Molecular Libraries Screening Centers Network [MLSCN]\nThe cyclic nucleotide phosphodiesterases (PDEs) are proteins that catalyze hydrolysis of 3', 5'-cyclic nucleotides, such as cyclic adenosine monophosphate (cAMP) and cyclic guanosine monophosphate (cGMP), to their corresponding 5'-nucleotide monophosphates. These enzymes play an important role in controlling cellular concentrations of cyclic nucleotides and have a central role in a variety of intracellular signaling events. cAMP PDEs are emerging as a promising class of drug targets in asthma and cardiovascular disease therapeutic areas.\nThere are no commercially available cell-based screening assays for PDE inhibitors: currently biochemical assays are done using pure substrates (cAMP or cGMP) and purified recombinant PDE enzymes. As with other biochemical screens on intracellular targets, false positives and false negatives may result from issues involving cell membrane permeability, cellular metabolism, and the like.\nHere we report the development of a cell-based screening assay for cAMP phosphodiesterase (PDE) inhibitors. The assay is based on the BD ACTOne# technology (BD Biosciences) which utilizes a modified cyclic nucleotide-gated channel (CNG) to monitor intracellular cAMP changes in live cells. The CNG channel is localized on the plasma membrane, and opens when the intracellular cAMP level increases, resulting in ion flux and cell membrane depolarization. The influx of cations through the CNG channel can be quantified using membrane potential (MP) dyes. We modified the BD ACTOne technology to allow the detection of PDE inhibitors, and performed an inhibitor screen for PDE-IV, which is expressed endogenously in HEK293 cells. We optimized this assay in homogeneous 1536-well plate assay format for high throughput screening.\nNCGC Assay Protocol Summary:\nThe medium contained 10% FBS (Invitrogen), 2 mM L-glutamine, and 250 ug/ml G418 (Cellgro) and 1 ug/ml puromycin (Clontech). ACTOneTM parental cells (BD Biosciences) were maintained in the same medium without puromycin.\nThe activity of the CNG channel was measured by BD ACTOneTM membrane potential dye kit (BD Biosciences). Forskolin, a positive control for cAMP activation and RO 20-1724, a PDE inhibitor, were both purchased from Sigma and solublized in DMSO.\nSequence,Parameter,Value,Description\n1,Reagent,3 uL,1000 cells/well 1536 TC treated Black plate\n3,Compound,0.5 uL,Kalypsys dispense RO 20-1724 100 uM final [A]\n4,Reagent,3 uL,BD membrane potential dye\n6,Compound,23 nL,Final concentration was 0.7nM to 22.9uM\n8,Detector,EX 535 / EM 590 [B],Envision\nFootnotes: [A] The stock 2 mM RO 20-1724 PDE inhibitor was made in 10 % DMSO. Parental cell line received 10 uM forskolin + 100 uM RO. [B] Envsion settings: Bottom Excitation 535/20 nm top emission 590/20, gain of 150 and 5 flashes per well.\nKeywords: PDE, PDE-IV, cytotoxicity, flourescence, MLSMR, MLSCN, NIH Roadmap, qHTS, NCGC", "values": [
      {"smiles": "C[C@H](N)Cc1cnc[nH]1", "Potency": "inactive"},
      {"smiles": "C=C1[C@@H](O)C2C=CC[C@H](C)C(=O)[C@@](C)(O)C=C[C@@H](OC(C)=O)[C@@]23C(=O)N[C@H](Cc2ccccc2)[C@@H]3[C@@H]1C", "note": "(stereo not given in full)", "Potency": "inactive"},
      {"smiles": "Cc1c(C(=O)c2ccc3ccccc3c2)c2cccc3c2n1[C@H](CN1CCOCC1)CO3", "Potency": "inactive"},
      {"smiles": "N#CC(C#N)=Cc1ccc([N+](=O)[O-])c(O)c1", "Potency": "inactive"},
      {"smiles": "NC[C@H](CC(=O)O)c1ccc(Cl)cc1", "Potency": "inactive"},
      {"smiles": "C=C(C)CN1CC[C@@]23c4c5ccc(O)c4O[C@H]2c2[nH]c4ccccc4c2C[C@]3(O)[C@@H]1C5", "Potency": "inactive"},
      {"smiles": "NCCCP(=O)(O)CC1CCCCC1", "Potency": "inactive"},
      {"smiles": "NC[C@@H](CC(=O)O)c1ccc(Cl)cc1", "Potency": "inactive"},
      {"smiles": "COc1ccc2[nH]cc(CCN(C)C)c2c1", "Potency": "inactive"},
      {"smiles": "O=C(O)c1ccccc1-c1c2cc(Br)c(=O)cc-2oc2[c]([Hg])c(O)c(Br)cc12", "Potency": "inactive"},
      {"smiles": "COc1cc(CCN)ccc1O", "Potency": "inactive"},
      {"smiles": "Oc1ccc2c3c1O[C@H]1c4[nH]c5ccccc5c4C[C@]4(O)[C@H](C2)N(CC2CC2)CC[C@@]314", "Potency": "inactive"},
      {"smiles": "CN1CCN(c2ccc3ccccc3n2)CC1", "Potency": "inactive"},
      {"smiles": "CCCN[C@@H]1CCc2c(OC)cccc2[C@@H]1C", "Potency": "inactive"},
      {"smiles": "CN1C(=O)COc2c(C(=O)N[C@@H]3CN4CCC3CC4)cc(Cl)cc21", "Potency": "inactive"},
      {"smiles": "NC[C@H](CP(=O)(O)O)c1ccc(Cl)cc1", "Potency": "inactive"},
      {"smiles": "Cc1o[nH]c(=O)c1C[C@@H](N)C(=O)O", "Potency": "inactive"},
      {"smiles": "c1ccc(C[C@@H](c2ccccc2)N2CCCCC2)cc1", "Potency": "4.77 µM (active)"},
      {"smiles": "C=C(C)[C@H]1CN[C@H](C(=O)O)[C@@H]1CC(=O)O", "Potency": "inactive"},
      {"smiles": "Clc1ccc([C@@H]2C[C@H]3CC[C@@H]2N3)cn1", "Potency": "inactive"},
      {"smiles": "O=C1NCN(c2ccccc2)C12CCN(C[C@H]1COc3ccccc3O1)CC2", "Potency": "inactive"},
      {"smiles": "Cc1o[nH]c(=O)c1C[C@H](N)C(=O)O", "Potency": "inactive"},
      {"smiles": "COC(=O)/C=C\\C(=O)N[C@@H]1CC[C@@]2(O)[C@H]3Cc4ccc(O)c5c4[C@@]2(CCN3CC2CC2)[C@@H]1O5", "Potency": "inactive"},
      {"smiles": "C=CCN1CC[C@@]23c4c5ccc(O)c4O[C@H]2/C(=N\\N=C2/CC[C@@]4(O)[C@H]6Cc7ccc(O)c8c7[C@@]4(CCN6CC=C)[C@@H]2O8)CC[C@]3(O)[C@@H]1C5", "Potency": "inactive"},
      {"smiles": "C=CCN1C[C@H](C)N([C@H](c2ccc(C(=O)N(CC)CC)cc2)c2cccc(O)c2)C[C@H]1C", "Potency": "inactive"},
      {"smiles": "COc1cccc2c1cc([N+](=O)[O-])c1c(C(=O)O)cc3c(c12)OCO3", "Potency": "inactive"},
      {"smiles": "Oc1ccc2c3c1O[C@H]1c4[nH]c5c(c4C[C@@]4(O)[C@@H](C2)N(CC2CC2)CC[C@]314)C[C@]1(O)[C@H]2Cc3ccc(O)c4c3[C@@]1(CCN2CC1CC1)[C@@H]5O4", "Potency": "inactive"},
      {"smiles": "CCNC(=O)[C@@H]1O[C@@H](n2cnc3c(N)ncnc32)[C@H](O)[C@H]1O", "Potency": "inactive"},
      {"smiles": "Clc1cncc(N2CCNCC2)n1", "Potency": "inactive"},
      {"smiles": "CC1=C(O)C(=O)[C@H]2O[C@@H]2C1=O", "Potency": "inactive"},
      {"smiles": "C=CCN1CC[C@]23c4c5ccc(O)c4O[C@@H]2C(=O)CC[C@]3(O)[C@H]1C5", "Potency": "inactive"},
      {"smiles": "COC(=O)N1CCN(C(=O)Cc2ccc(Cl)c(Cl)c2)[C@H](CN2CCCC2)C1", "Potency": "inactive"},
      {"smiles": "CC[C@]1(C2=NCCN2)Cc2ccccc2O1", "Potency": "inactive"},
      {"smiles": "COc1ccc(CCN)cc1O", "Potency": "inactive"},
      {"smiles": "CN(C(=O)Cc1ccc(Cl)c(Cl)c1)[C@@H](CN1CCCC1)c1cccc(OCC(=O)O)c1", "Potency": "inactive"},
      {"smiles": "Ic1cncc(OC[C@@H]2CCN2)c1", "Potency": "inactive"},
      {"smiles": "CNCC/C=C\\c1cccnc1", "Potency": "inactive"},
      {"smiles": "N[C@@H](CCCCP(=O)(O)O)C(=O)O", "Potency": "inactive"},
      {"smiles": "C[C@H](N)Cc1c[nH]c2ccc(OCc3cccs3)cc12", "Potency": "inactive"},
      {"smiles": "c1ccc2c(c1)OC[C@@H](C1=NCCN1)O2", "Potency": "inactive"}
    ]}
  ]
}
